CYP2C9 activ = CYP2C9 (human) activation | P11712 | activation factor at 5 µM | actives 1.4% (n = 96,000) | AID 1024 | recombinant CYP2C9, luciferin-H conversion, luminescence; active compounds read high; factor 1 = untreated enzyme, 0 = blocked;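 active = activation factor of 2 or more for CYP2C9 at a 5 µM dose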;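 also: 0 = sulfaphenazole-blocked wells and 1 = vehicle-only wells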
Target sequence (P11712 whole entry, looked up): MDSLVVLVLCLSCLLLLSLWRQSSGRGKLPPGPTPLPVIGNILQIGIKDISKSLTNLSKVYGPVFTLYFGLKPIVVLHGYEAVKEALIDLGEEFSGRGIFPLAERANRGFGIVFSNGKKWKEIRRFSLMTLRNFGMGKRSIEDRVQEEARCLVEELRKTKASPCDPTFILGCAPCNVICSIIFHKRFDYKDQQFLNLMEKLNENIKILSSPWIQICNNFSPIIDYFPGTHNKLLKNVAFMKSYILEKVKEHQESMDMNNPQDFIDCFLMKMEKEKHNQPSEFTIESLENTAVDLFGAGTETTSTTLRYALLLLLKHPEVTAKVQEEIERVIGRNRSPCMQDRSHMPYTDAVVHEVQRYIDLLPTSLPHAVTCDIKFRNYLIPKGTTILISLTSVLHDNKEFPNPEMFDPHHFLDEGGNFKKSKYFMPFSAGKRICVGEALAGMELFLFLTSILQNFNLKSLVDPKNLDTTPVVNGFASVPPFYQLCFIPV
CYP2C9 inh = inhibitors of human CYP2C9; P11712; CYP2C9 Supersomes, luciferin-H conversion, luminescence; inhibition, % at 5 µM; actives 20% (n = 96,000);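 active = blocking of liver enzyme CYP2C9 beyond about 50% at 5 µM, limit read from the data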
CYP2C19 inh = inhibitors of human CYP2C19; P33261; CYP2C19 Supersomes, luciferin-H EGE luminescence, 30 min; inhibition, % at 5 µM; actives 21% (n = 96,000);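 active = CYP2C19 inhibition above a set limit at 5 µM in the primary screen, cut at about 50% in these data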;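 also: plate controls were negative control wells for no effect and 2.5 mM tranylcypromine positive control for full effect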
CYP2C19 activ = activators of human cytochrome P450 2C19. AID 1025. activation factor at 5 µM. P33261. 96,000 tested, under 10 active. recombinant CYP2C19, luciferin-H EGE luminescence; active compounds read high; 0 = fully inhibited enzyme, 1 = untreated enzyme;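 active = activation factor of at least 2 at 5 µM in the primary screen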;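 also: 0 = wells with 2.5 mM tranylcypromine and 1 = vehicle-only wells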
The depositor's hits bear a star. An excerpt weighted towards active compounds, which were near 31% of everything screened.

SMILES	CYP2C9 activ	CYP2C9 inh	CYP2C19 inh	CYP2C19 activ
COc1ccc(C2CC(c3cccc(C)c3)n3ncnc3N2)cc1 (stereo not given)	0.4	61*	96*	0
Cc1ccc(Cc2nc(-c3ccccn3)no2)cc1	0.8	22	28	0.7
COc1ccc(S(=O)(=O)N2CCC(C(=O)NCCc3ccc4c(c3)OCO4)CC2)cc1	2.1*	-112	86*	0.1
O=S1(=O)C=CC(N2CCOCC2)C1 (stereo not given)	1.2	-20	-12	1.1
CC#CCCCC(=O)Nc1ccc(C(=O)O)cc1	1	4	-3	1
COC(=O)c1cc(NC(=O)c2ccoc2C)cc(C(=O)OC)c1	0.6	40	17	0.8
CCn1c(=O)cc(SCC(=O)Nc2ccc3c(c2)OCCO3)c2ccccc21	2*	-101	61*	0.4
Cc1cc(N2CCN(C(=O)OC(C)(C)C)CC2)n2ncnc2n1	1.1	-11	-6	1.1
Cc1nc(SCC(=O)N(C)Cc2ccco2)c2c(C)c(C)sc2n1	0.1	88*	68*	0.3
O=c1[nH]c(N2CCN(c3ccccc3)CC2)nc2c1CCCC2	1.1	-14	-6	1.1
Cc1nnc(NC(=O)CCCN2C(=O)c3ccccc3C2=O)s1	0.9	10	9	0.9
FC(F)(F)C(Oc1nc(NC2CCCCC2)nc(N2CCOCC2)n1)C(F)(F)F	0.7	27	16	0.8
Fc1ccc(Br)cc1C1C=C(c2ccc(Br)s2)Nc2ncnn21 (stereo not given)	0.5	46	96*	0
Cc1ccc(-c2nc(SCC(N)=O)c(C#N)c3c2CCCC3)cc1	0.6	38	65*	0.4
Cn1c(=O)[nH]c(=O)c2c1nc(N1CCNCC1)n2Cc1cccc2ccccc12	1.2	-19	-14	1.1
COCC(=O)N(Cc1ccc(OC)cc1)Cc1nc2ccccc2c(=O)[nH]1	1.1	-6	27	0.7
Cc1c(OCC(=O)OC(C)(C)C)ccc2c3c(c(=O)oc12)CCC3	1	2	15	0.8
Cc1ccc(C)c2[nH]c(=O)c(C(c3nnnn3Cc3ccccc3)N3CCc4ccccc4C3)cc12 (stereo not given)	0.3	73*	85*	0.1
CCOC(=O)CC1C(=O)NCCN1S(=O)(=O)c1ccc(Cl)cc1Cl (stereo not given)	0.8	24	15	0.8
C=CCN1C(=O)C(CC(=O)O)SC1=Nc1c(C)n(C)n(-c2ccccc2)c1=O (stereo not given)	1.1	-11	12	0.9
Cc1ccc(-c2nc(-c3cccnc3)no2)c(C)c1	0.9	14	52*	0.5
Fc1ccc(-c2nc3ccncc3[nH]2)cc1	0.4	62*	47	0.5
O=C(COc1cccc(-n2cnnn2)c1)N1CCOCC1	0.9	5	-10	1.1
Cn1c(NC(=O)c2cc(Cl)ccc2Cl)cc(=O)n(C)c1=O	0.8	16	26	0.7
CCOc1cc(S(=O)(=O)N(CC)CC)ccc1F	2.3*	-132	95*	0.1
SMILES	CYP2C9 activ	CYP2C9 inh	CYP2C19 inh	CYP2C19 activ
CCCn1c(C(O)c2ccc3c(c2)OCO3)nc2ccccc21 (stereo not given)	0.4	60*	98*	0
CCOc1ccccc1NC(=O)CN1C(=O)COc2ccc(Cl)cc21	1	2	50*	0.5
O=C(c1ccc(Br)o1)N1CCN(c2ccccc2F)CC1	0.6	44	92*	0.1
CCn1c(SCC(=O)c2ccccc2)nnc1-c1cnccn1	1.2	-18	54*	0.5
CCOC(=O)N1CCN(C(=O)Cn2ncn3nc(-c4cccs4)cc3c2=O)CC1	1.1	-14	-4	1
O=C(Nc1ccc(Oc2cccc3ccccc23)cc1)c1ccco1	1.4	-37	40	0.6
Cc1ccc(SCCC(=O)NCCSCc2ccccc2C)cc1	0.2	81*	33	0.7
COc1cccc(CNC2CCCC2)c1	1.1	-12	14	0.9
CN(C)c1nc(OCCNC(=O)Nc2ccccc2)nc(N(C)C)n1	0.5	47	73*	0.3
CC(C)CNC(=O)c1cccc(NC(=O)C2CCCO2)c1 (stereo not given)	0.9	14	2	1
O=S(=O)(c1ccc2nc(COc3ccccc3)[nH]c2c1)N1CCOCC1	1.1	-8	-19	1.2
FCCCOc1ccc(/C=N/OCc2c(Cl)cccc2Cl)cc1	0.9	6	12	0.9
CCOc1ccc(CN2C(=O)c3ccccc3C2C(=O)NCc2cccnc2)cc1 (stereo not given)	0.7	28	26	0.7
CCN1C(=O)NC(c2cccnc2)C(C(=O)OC)=C1C (stereo not given)	1	1	0	1
Cc1ccc(-c2csc(C3C(N)=NC(S)=C(C#N)C34CCCCC4)n2)cc1 (stereo not given)	0.1	89*	50	0.5
CC(=O)Cc1nsc(Nc2ccccc2)n1	0.8	18	77*	0.2
O=C1NC(c2ccc3c(c2)OCO3)Oc2ccccc21 (stereo not given)	0.2	79*	96*	0
Cc1ccc(S(=O)(=O)/C(C#N)=C/c2c(N3CC(C)OC(C)C3)nc3c(C)cccn3c2=O)cc1 (stereo not given)	0.3	72*	7	0.9
Cc1nc(NCc2ccco2)c2oc3ccccc3c2n1	0.4	63*	77*	0.2
CN(c1ccccc1)S(=O)(=O)c1ccc(C(=O)OCC(=O)N2CCOCC2)cc1	0.5	48	55*	0.5
O=C(CN1CCC(O)(c2ccc3c(c2)OCO3)CC1)N1CCOCC1	1.7	-72	-4	1
CCCCOc1ccc(NC(=O)C(=O)NCCC2=CCCCC2)cc1	1.1	-12	-3	1
CC(C)OCCCNS(=O)(=O)c1ccc2ccccc2c1	3.4*	-237	39	0.6
O=C(Cn1cc2c(n1)CCCCC2)NCc1ccccc1	2.5*	-154	84*	0.2
COc1ccc(OC)c(N/C(C)=C/C(=O)c2ccc(C)o2)c1	1	-5	6	0.9
SMILES	CYP2C9 activ	CYP2C9 inh	CYP2C19 inh	CYP2C19 activ
CS(=O)(=O)Nc1ccc2c3c(cccc13)CC2	2.5*	-147	4	1
O=[N+]([O-])c1ccc(Cl)c(/C=N/Nc2nc(N3CCOCC3)nc(N3CCOCC3)n2)c1	0.9	12	19	0.8
O=C(c1ccco1)N1CCN(S(=O)(=O)c2ccc3c(c2)CCN3C(=O)C2CC2)CC1	0.7	26	69*	0.3
COc1ccc(NC(=O)C2CCCN(S(=O)(=O)c3ccc4c(c3)oc(=O)n4C)C2)c(OC)c1 (stereo not given)	0.6	38	51*	0.5
CC(=O)CCc1oc2ccc(NC(C)=O)cc2c1-c1ccc(C)o1	0.8	21	46	0.5
COc1ccc(C(=O)Nc2nc(-c3cccs3)cs2)cc1	0.6	41	25	0.7
COc1ccc(NC(=O)CC2C(=O)N(c3cccc(OC)c3)C(=O)N2C2CCCCC2)cc1 (stereo not given)	1	0	8	0.9
CCOC(=O)c1c(C)[nH]c(C(=O)OC/C(O)=C(\C#N)c2nc3ccccc3[nH]2)c1C	0.2	81*	58*	0.4
COc1ccc2c(c1)cc1n2CCN=C1N	0.9	10	6	0.9
c1ccc(CN2CCN(C3=Nc4cccc5cccc3c45)CC2)cc1	0.9	14	57*	0.4
